Here are results for 40 molecules from PubChem BioAssay (EPA / NIEHS).

Calls of active or inactive are those of the source. How the source made its calls: active means hit-call score of the fitted dose curve at least 0.9, where 1 is the maximum; inactive means score below 0.9.

Read-out in the assay: Lipase C (LIPC), LIPC (gene 3990)
In words: LTEA_HepaRG_LIPC: Life Technologies and Expression Analysis (LTEA) Assay for Lipase C (LIPC) using HepaRG (AID 2283514). The conditions noted are these: mRNA level, 48 h; actives raise or lower the signal. As for the experimental part:
LTEA_HepaRG is a cell based, multiplexed-readout assay that uses HepaRG, a human liver cell line, with measurements taken at 48 hours after chemical dosing on a 96-well plate.LTEA_HepaRG_LIPC is one of 102 assay component(s) measured in the LTEA HepaRG cell culture assay. It is a marker of Steatosis.Data from the assay component LTEA_HepaRG_LIPC was analyzed into 1 endpoint. This assay endpoint, LTEA_HepaRG_LIPC, was analyzed with bidirectional fitting relative to DMSO as the negative control and baseline of activity. Using a type of inducible reporter, measures of mRNA induction for gain or loss-of-signal activity can be used to understand regulation of transcription factor activity. To generalize the intended target to other relatable targets, this assay endpoint is annotated to the esterase intended target family, where the subfamily is lipase.
A total of 1060 chemcials from the ToxCast library were tested in eight-point concentration-response experiments. Cell culture and cytotoxicity assays were conducted at Thermo Fisher Scientific's Custom Services facility (Madison, WI). A single lot of human HepaRG cells (Thermo Fisher Scientific, Frederick, MD) was used for the cell culture experiments. 96-well format collagen type I coated plates of human HepaRG cells were prepared using established methods. Briefly, cryopreserved HepaRG cells were thawed, plated at a density of approximately 100,000 cells/well in HepaRG Thaw, Plate, and General Purpose media (HPRG770, Thermo Fisher Scientific), and incubated for 48 hours. 0.5% DMSO was selected as vehicle control to balance the requisite need of DMSO in HepaRG cultures to maintain differentiation (for example, baseline metabolism, proportions of hepatocytes vs. cholangiocytes), while enabling further hepatic receptor pathway activation (for example, PXR and CAR) in response to chemical exposure. 48 hours after plating, the culture medium was replaced with HepaRG Serum-Free Incudtion Media. Cells were exposed to each test chemical in duplicate and maintained in CO2 incubators for another 48 hours. Chemical plates were thawed to room temperature and 200x concentrations of treatment groups were prepared. 8-point conentration-reponse curves were made with the highest exposure at 100 uM, followed by half-log dilutions, all in 0.5% DMSO. Each test plate contained variouse controls, induction positive controls (1mM phenobarbital), cytotoxicity positive controls ([…] aflatoxin B1), vehicle controls (0.5% DMSO), and total lysis controls (0.5% DMSO). Cell morphology images were taken using an Essen IncuCyte FLR automated microscope, with six 96-well plates imaged in about 24 minutes. Images were captured and exported and JPEG files. Spent culture media was transfered to black-well plates for the LDH assay, and remaining media was sorted at -80 C for later use. Cells were treated with RLT buffer and frozen until shipped for gene expression analysis. Total RNA was isolated from the cell suspension in 75 uL of Buffer RLT (Qiagen, Germantown, MD 20874) by Quintiles/Expression Analysis (Durham, NC) using a custom isolation procedure. Total RNA from each plate well was transferred to a preamplification plate. Fluidigm's 96.96 Dynamic ArrayTM (Fluidigm, Amsterdam, the Netherlands) technology was used for gene expression analyses by quantitative reverse transcription polymerase chain reaction (qRT-PCR, performed by Quintiles/Expression Analysis, Durham, NC)89. Standard TaqManTM Assays (Applied Biosystems/ThermoFisher Scientific, Foster City, CA) were used to assess the expression of 93 genes selected based on their selectivity and sensitivity to important hepatic receptors known to be modulated by environmental chemicals; importance in human hepatocyte functionality; and hepatotoxicity. […]
For `CCCCCCCCCCC`, the molecule was called inactive. As to `Oc1ccc2c(c1)OC[C@@H](N1CCC(O)(c3ccc(F)cc3)CC1)[C@H]2O`, the outcome was inactive. In the case of `COC(=O)c1ccc(O)cc1`, the molecule was classed as inactive. For the molecule `CCCCC(CC)COC(=O)CC(C(=O)OCC(CC)CCCC)S(=O)(=O)O` (stereo not given), the outcome was inactive.

As for `COCCOC[C@H](CC1(C(=O)NC2CCC(C(=O)O)CC2)CCCC1)C(=O)Oc1ccc2c(c1)CCC2` (stereo not given in full), the outcome was inactive. With `Nc1ccccc1N`, the AC50 – broadly, the concentration at which the activity in the assay is half-maximal – was 62.7 µM (active). Consider `OC[C@@H](O)[C@@H](O)[C@H](O)[C@H](O)CO`, for which the molecule was called inactive. On to `CCNc1cccc(C)c1`, for which the molecule was classed as inactive. As to `Cc1nc(-c2ccc3c(c2)CCN(CCC2CCC(NC(=O)/C=C/c4ccc(F)cc4)CC2)CC3)no1` (stereo not given), the molecule was classed as inactive.

With `Cc1cccc(Nc2cc(Cl)nc(SCC(=O)O)n2)c1C`, the call was inactive. With `CCCCOC(=O)CCCCCCCCC(=O)OCCCC`, the molecule was called inactive. `CC(C)c1ccc(C(=O)N=C(N)N)cc1S(C)(=O)=O`: the AC50 was 0.607 µM (active). For `Cc1ccccc1Cl`, the molecule was called inactive.

Regarding `CCCCCCCC=O`, the molecule was called inactive. For the molecule `O=C(OCCCCCOC(=O)c1ccccc1)c1ccccc1`, the AC50 was 2.1 µM (active). For `C[Si]1(C)O[Si](C)(C)O[Si](C)(C)O[Si](C)(C)O1`, the molecule was called inactive. In the case of `CNC(=O)[C@H]1O[C@@H](n2cnc3c(NCc4cc(Cl)ccc4OCc4cc(C)no4)ncnc32)[C@H](O)[C@@H]1N`, the molecule was called inactive. Consider `CCCc1cc(=O)[nH]c(=S)[nH]1`, for which the result was inactive.

In the case of `CCc1c(C(=O)NN2CCCCC2)nn(-c2ccc(Cl)cc2Cl)c1-c1ccc(Br)cc1`, the AC50 was 34.2 µM (active). In the case of `O=c1c(O)c(-c2ccc(O)c(O)c2)oc2cc(O)cc(O)c12`, the AC50 was 80.5 µM (active). In the case of `CN1CCCC1=O`, the outcome was inactive.

On to `COc1ccc(C)cc1N`, for which the call was inactive. Still for that read-out and setting: the same measure for `NCC1(Cc2noc(=O)[nH]2)CCCCC1`: “inactive”. For `Cc1ccc(Cl)cc1`, the molecule was called inactive. Turning to `FC(F)(F)C(F)(F)C(F)(F)C(F)(F)C(F)(F)C(F)(F)CCI`, the call was inactive. On to `CC(=O)OC/C=C(\C)CCC=C(C)C`, for which the call was inactive. Still for that read-out and setting: the entry for `CC=Cc1ccc(O)c(OC)c1` is “inactive”; for `CC1(C)CC(N=C=O)CC(C)(CN=C=O)C1` (stereo not given) it is “inactive”. Take `CCCCCCCCCCCC(=O)OC`: the outcome was inactive.

`Cc1cccc([N+](=O)[O-])c1C`: the molecule was called inactive. `CC1=C(/C=C/C(C)=C/C=C/C(C)=C/CO)C(C)(C)CCC1`: the result was inactive.

In the case of `CC(C)(C)c1cc(O)c(C(C)(C)C)cc1O`, the AC50 is 79.7 µM (active). On to `CNCc1cc(F)ccc1Oc1ccc(Cl)c(Cl)c1`, for which the result was inactive.

Take `Nc1nc(N)c2nc(CNc3ccc(C(=O)N[C@@H](CCC(=O)O)C(=O)O)cc3)cnc2n1`: the outcome was inactive. For the molecule `NS(=O)(=O)c1cc2c(cc1Cl)NCNS2(=O)=O`, the outcome was inactive. As to `COc1cc(C=O)ccc1O`, the molecule was classed as inactive. In the case of `COCCOCCOC`, the AC50 is 0.983 µM (active). `Cc1cc(=O)[nH]c(=S)[nH]1`: the molecule was called inactive. Take `CCCCN(CCCC)CCCC`: the molecule was classed as inactive. Same read-out and setting: the same measure for `COc1cc(S(=O)(=O)O)c(C)cc1N=Nc1c(O)ccc2cc(S(=O)(=O)O)ccc12`: “inactive”.
